Pf Dd2 inh – P. falciparum Dd2 growth inhibition; SYBR Green, 72 h; active compounds read low; activity change, % at 10 µM; hit rate 2.3% among 94,000; AID 1159554; in the data active means activity change below about -80%
C diff growth – blocks growth of Clostridium difficile | growth activity, negative = inhibition, % at 16 µg/mL (by protocol) | Clostridium difficile clinical isolate growth, OD600, 24 h; active compounds read low | hit rate 0.25% among 86,000;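 active means mean growth activity at or below -80% and every replicate also at or below -80%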
Each line names hits and unclear results; the compound was inactive in the other large screens. Compounds with a hit are over-represented: about 2.4% of the library has one in this group of screens.

C[C@H]1CCCCO[C@H](CN(C)C)[C@@H](C)CN([C@@H](C)CO)C(=O)c2cc(NC(=O)CCCCCC(=O)Nc3ccccc3N)ccc2O1	none
CCCNC(=O)N[C@@H]1CC[C@@H](CC(=O)N2CCN(C)CC2)O[C@@H]1CO	none (no result: C diff growth)
C[C@H](CO)N1C[C@H](C)[C@H](CN(C)Cc2ccc(C(=O)O)cc2)Oc2c(NC(=O)Nc3ccc(F)cc3)cccc2C1=O	none
C[C@@H]1CN([C@@H](C)CO)C(=O)c2c(c3ccccc3n2C)-c2ccccc2CO[C@H]1CN(C)S(=O)(=O)c1ccccc1F	none
COc1ccc(S(=O)(=O)N(C)C[C@@H]2OCCCC[C@H](C)Oc3ccc(NC(=O)Nc4ccc(C(F)(F)F)cc4)cc3C(=O)N([C@H](C)CO)C[C@H]2C)cc1	Pf Dd2 inh -82.9
C[C@@H]1CN([C@@H](C)CO)C(=O)c2cccc(NS(=O)(=O)c3ccccc3)c2O[C@@H]1CN(C)Cc1ccc(C(=O)Nc2ccccc2N)cc1	Pf Dd2 inh -92
COc1ccc2c3c(n(C)c2c1)[C@H](CO)NCC31CN(S(=O)(=O)c2cccc(F)c2)C1	none
C[C@@H]1CN([C@@H](C)CO)C(=O)c2cc(NC(=O)Nc3ccc(F)cc3)ccc2O[C@@H](C)CCCCO[C@H]1CN(C)C(=O)C1CCCCC1	none
C[C@H](CO)N1C[C@H](C)[C@@H](CN(C)S(=O)(=O)c2cccs2)OCCCC[C@H](C)Oc2ccc(NC(=O)C3CCCCC3)cc2C1=O	none
Cc1ccc(-c2ccccc2[C@H]2[C@@H](C#N)N(C(=O)c3cccc(F)c3)[C@H]2CO)cc1	Pf Dd2 inh -91
C[C@H](CO)N1C[C@H](C)[C@@H](CN(C)C(=O)CN(C)C)Oc2cc(C#Cc3ccccc3)ccc2S1(=O)=O	Pf Dd2 inh -83.1
CCCC#Cc1ccc2c(c1)O[C@H](CN(C)C(=O)c1ccccc1F)[C@H](C)CN([C@@H](C)CO)S2(=O)=O	none
O=S(=O)(N[C@H]1CC[C@@H](CCn2cc(-c3ccccc3F)nn2)O[C@@H]1CO)c1ccc(Cl)cc1	none
O=C(C[C@@H]1C[C@H]2c3cc(NC(=O)NC4CCCC4)ccc3O[C@H]2[C@H](CO)O1)NCc1ccccc1	none (no result: C diff growth)
CO[C@H]1CN(C)C(=O)c2ccc(NC(=O)Nc3ccc(Cl)c(Cl)c3)cc2OC[C@H](C)NC[C@H]1C	C diff growth -97 (no result: Pf Dd2 inh)
COc1ccc(S(=O)(=O)N(C)C[C@@H]2OCCCC[C@@H](C)Oc3ccc(NC(=O)Nc4ccc(C(F)(F)F)cc4)cc3C(=O)N([C@@H](C)CO)C[C@H]2C)cc1	none
O=C(CCN1CCCCC1)N[C@@H]1CC[C@H](CCNC(=O)c2cc(Cl)cc(Cl)c2)O[C@H]1CO	none (no result: C diff growth)
C[C@H]1CN([C@@H](C)CO)S(=O)(=O)c2ccc(C3=CCCCC3)cc2O[C@H]1CN(C)CC1CC1	none (no result: C diff growth)
C[C@@H]1CN([C@@H](C)CO)S(=O)(=O)c2ccc(Br)cc2O[C@@H]1CN(C)C(=O)C1CCC1	none (no result: C diff growth)
C[C@H]1CCCCO[C@@H](CN(C)C(=O)C2CCCCC2)[C@@H](C)CN([C@@H](C)CO)C(=O)c2cc(NC(=O)Cc3ccccc3)ccc2O1	Pf Dd2 inh -87.0
Cc1ccccc1-c1ccccc1[C@H]1[C@@H](C#N)N(C(=O)c2cccc(F)c2)[C@H]1CO	none
N#C[C@@H]1[C@H](c2ccccc2-c2cccc(F)c2)[C@H](CO)N1C(=O)C1CC1	Pf Dd2 inh -83
Cc1noc(C)c1NC(=O)Nc1ccc2c(c1)CC(=O)N([C@@H](C)CO)C[C@@H](C)[C@H](CN(C)S(=O)(=O)c1c(C)noc1C)O2	none
C[C@@H]1CN([C@H](C)CO)C(=O)c2cc(NC(=O)CCC(F)(F)F)ccc2O[C@H]1CN(C)Cc1ccc(C(=O)O)cc1	none
C/C=C/c1ccc2c(c1)O[C@@H](CN(C)C(=O)C1CCOCC1)[C@@H](C)CN([C@@H](C)CO)S2(=O)=O	none
N#C[C@H]1[C@@H](c2ccccc2-c2cccc(F)c2)[C@H](CO)N1C(=O)C1CCCC1	none
C[C@@H]1CCCCO[C@@H](CN(C)Cc2ccc(C(F)(F)F)cc2)[C@@H](C)CN([C@@H](C)CO)C(=O)c2cc(NC(=O)Nc3ccc4c(c3)OCO4)ccc2O1	none (no result: C diff growth)
COc1ccc2c3c([nH]c2c1)[C@H](CO)N(C(=O)Nc1ccc(F)cc1)CC31CCN(C(=O)Nc2ccc3c(c2)OCO3)CC1	Pf Dd2 inh -86
C[C@@H]1CN([C@H](C)CO)C(=O)c2cc(NC(=O)Nc3ccc(C(F)(F)F)cc3)ccc2O[C@@H](C)CCCCO[C@@H]1CN(C)C(=O)C1CCCCC1	Pf Dd2 inh -84
C[C@@H]1CN([C@@H](C)CO)C(=O)c2c(c3ccccc3n2C)-c2ccccc2CO[C@H]1CN(C)S(=O)(=O)c1cccc(C#N)c1	none
Cc1ccc(S(=O)(=O)N(C)C[C@@H]2Oc3c(NC(=O)c4ccncc4)cccc3C(=O)N([C@H](C)CO)C[C@@H]2C)cc1	none
C[C@@H]1CN([C@@H](C)CO)C(=O)c2cc(C3=CCCC3)cnc2O[C@@H]1CN(C)C(=O)c1cccnc1	none
C[C@@H]1CN([C@H](C)CO)C(=O)c2cc(NC(=O)Nc3ccc(C(F)(F)F)cc3)ccc2O[C@@H](C)CCCCO[C@@H]1CN(C)Cc1ccc2c(c1)OCO2	none
Cc1noc(C)c1S(=O)(=O)N(C)C[C@@H]1Oc2ccc(NC(=O)Nc3ccc(C(F)(F)F)cc3)cc2CC(=O)N([C@H](C)CO)C[C@@H]1C	none
C[C@@H]1CN([C@@H](C)CO)C(=O)c2cc(C#Cc3ccccc3)cnc2O[C@H]1CN(C)C(=O)CCN1CCCCC1	Pf Dd2 inh -87.6
CCc1nc(N2[C@H](C#N)[C@H](c3ccccc3-c3ccccc3F)[C@H]2CO)sc1C	Pf Dd2 inh -86
COc1ccc(-c2cn(CC[C@H]3CC[C@H](NC(=O)Nc4ccc(F)cc4)[C@@H](CO)O3)nn2)cc1	none
COc1ccc2c3c([nH]c2c1)[C@@H](CO)N(C(=O)CN(C)C)CC31CN(CC2CCCC2)C1	Pf Dd2 inh -86.3
C[C@@H]1CCCCO[C@@H](CN(C)C(=O)C2CCCCC2)[C@@H](C)CN([C@H](C)CO)C(=O)c2cc(NC(=O)Cc3ccccc3)ccc2O1	none
C[C@H](CO)N1C[C@H](C)[C@H](CN(C)C(=O)CCC(F)(F)F)OCCCC[C@H](C)Oc2ccc(NC(=O)c3ccncc3)cc2C1=O	none
C[C@@H]1CN([C@@H](C)CO)C(=O)Cc2cc(NC(=O)Cn3cnnn3)ccc2O[C@H]1CN(C)Cc1ccc(Cl)c(Cl)c1	none
CC(C)c1cn(CC[C@@H]2CC[C@@H](NC(=O)C3CCC3)[C@H](CO)O2)nn1	none
C[C@H]1CN([C@@H](C)CO)C(=O)Cc2cc(NC(=O)CCCCCC(=O)Nc3ccccc3N)ccc2O[C@H]1CN(C)S(=O)(=O)c1ccc(Cl)cc1	Pf Dd2 inh -93.7 (no result: C diff growth)
COc1ccc(S(=O)(=O)N(C)C[C@H]2OCCCC[C@H](C)Oc3ccc(NC(=O)Nc4cccc5ccccc45)cc3C(=O)N([C@@H](C)CO)C[C@@H]2C)cc1	none
C[C@@H]1CCCCO[C@@H](CN(C)C)[C@H](C)CN([C@H](C)CO)C(=O)c2cc(NS(=O)(=O)c3cn(C)cn3)ccc2O1	none
C[C@H]1CN([C@@H](C)CO)C(=O)c2cc(-c3ccccc3)cnc2O[C@@H]1CN(C)Cc1ccc(C(=O)O)cc1	none
COc1ccc2c3c([nH]c2c1)[C@@H](CO)N(C(=O)Nc1ccc(F)cc1)CC31CN(Cc2cc(F)ccc2F)C1	Pf Dd2 inh -87
C[C@@H]1CN([C@H](C)CO)S(=O)(=O)c2ccc(C#Cc3ccccc3)cc2O[C@H]1CN(C)C(=O)Cc1ccccn1	Pf Dd2 inh inconclusive

Screening data from PubChem BioAssay.
